# Shown are actives, neighbours in structure and some others; about 2.8% of the full set was active somewhere.
# Akt phos inh: blocks phosphorylation of Akt | Neuro2A IGF-stimulated pAkt S473 HTRF, 20 min; hits give low values | activity change, % for hits at 50 µM | 360,000 tested, 0.32% active | AID 651550; in the data active = activity change below about -80%; inconclusive = mostly about -51% to -80%; also: % is scaled to controls: 0 for no effect and ±100 for the full control effect
#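 Neuro2A cells in DMEM with 0.5% FBS, overnight at 37 deg C, given compound at single 50 µM final, then IGF (6 nM final) for 20 min at 37 deg C. Lysed; phospho-Akt Ser473 by HTRF after 24 h, 665/615 ratio.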
# D3 antag: blocks the human D3 dopamine receptor. D3R cells, DiscoveRx beta-arrestin luminescence, antagonist mode; hits give low values. max response, negative = inhibition, %. 360,000 tested, 2.5% active. AID 652054; in the data active = max response below about -50%; inconclusive = no clear call, values can overlap the other calls; also: % is scaled to controls: 0 for no effect and ±100 for the full control effect
# Target sequence (P35462 whole entry, looked up): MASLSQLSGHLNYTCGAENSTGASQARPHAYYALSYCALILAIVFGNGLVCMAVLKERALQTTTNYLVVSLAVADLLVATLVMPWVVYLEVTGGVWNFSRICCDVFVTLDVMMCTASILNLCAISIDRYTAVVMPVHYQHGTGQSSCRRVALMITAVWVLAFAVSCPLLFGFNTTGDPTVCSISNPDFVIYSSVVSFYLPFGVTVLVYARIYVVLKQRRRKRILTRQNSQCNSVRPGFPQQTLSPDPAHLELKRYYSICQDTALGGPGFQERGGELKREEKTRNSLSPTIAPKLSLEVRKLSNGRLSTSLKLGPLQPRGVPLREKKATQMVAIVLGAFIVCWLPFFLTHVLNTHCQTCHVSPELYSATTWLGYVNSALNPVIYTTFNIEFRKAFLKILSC
#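 Cells plated overnight at 1500 cells/well, then exposed to library compounds with dopamine controls for 90 minutes at 37 degrees C. DiscoveRx reagent added for 30–60 minutes at room temperature; luminescence read, quantitative HTS format.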
# RGS4 inhibitor: blocks human RGS4-accelerated GTP hydrolysis | 390,000 tested, 0.039% active | P49798 | AID 504845 | Transcreener GDP fluorescence polarization, RGS4-accelerated GTP hydrolysis | Potency, µM (top dose mostly 114 µM), without a hit: at the highest dose activity change, negative = inhibition, hits mostly inhibitors; active = well fitted inhibition curve with a large enough effect; inconclusive = small, poorly fitted or top-dose-only effect; inactive = no such curve, though single readings can be large or run the other way; also: potency is read from the fitted curve at half-maximal effect; % is scaled to controls: 0 for no effect and ±100 for the full control effect; nearly all actives have a fitted effect of over 75% in size
# Target sequence (P49798 whole entry, looked up): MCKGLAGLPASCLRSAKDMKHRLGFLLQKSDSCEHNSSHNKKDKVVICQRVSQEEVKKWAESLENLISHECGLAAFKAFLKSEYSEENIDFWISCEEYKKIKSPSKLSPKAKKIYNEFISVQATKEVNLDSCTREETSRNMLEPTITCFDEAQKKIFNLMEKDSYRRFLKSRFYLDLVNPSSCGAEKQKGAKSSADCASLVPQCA
#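 MLSMR compounds (23 nl, pin-transferred) preincubated 10 min at room temperature with a 500nM (2x) first reagent, then RGS4 at 900nM (2x) plus Transcreener GDP mix added; fluorescence polarization (620/688 nm) read before and after 90 min at 30 °C.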
# PI4K2A block: inhibitors of human PI4K2A; Q9BTU6; purified PI4K2A, ADP-Glo luminescence, 1 h; hits give low values; activity change, negative = inhibition, % at 76.9 µM; 420,000 tested, 0.13% active; in the data active = activity change below about -50%; inconclusive = mostly about -30% to -49%;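 also: -100% = wells without enzyme as full effect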
#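 ADP-Glo luminescence measured ADP generated by PI4K2A enzyme (4 ug/mL before mixing) with 1.2 mM PI substrate (pre-mix) and 300 microM ATP (pre-mix). Tris pH7.5 buffer with MgCl2, Triton X-100; 1 h reaction at ambient temperature.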
# LDHA inh: inhibitors of human lactate dehydrogenase A | activity change, % (values are at about 110 or 230 µM) | 480,000 tested, 0.15% active | purified LDHA, NADH/diaphorase-resazurin fluorescence; hits give low values | AID 1347041 | P00338; in the data active = activity change below about -30%; inconclusive = mostly about -25% to -30%;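 also: plate controls were DMSO wells for no effect and wells without enzyme for full effect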
#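 LDH5 2 nM; NADH 0.06 mM, pyruvate 0.2 mM; 200 mM Tris pH 7.4, EDTA, Tween-20; 5 min RT. Detection: diaphorase 0.133 mg/mL + resazurin 37 µM, fluorescence ex540/em590 at 0 and 20 min; normalized to enzyme-free and DMSO wells.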
# D3 ag: agonists of human D3 dopamine receptor. AID 652048. 410,000 tested, 0.58% active. D3R DiscoveRx beta-arrestin cells, luminescence, 90 min. max activation, %; in the data active = max activation above about 30%; also: 0% is about no effect
#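 Agonist mode: compounds and dopamine controls were applied to plated cells for 90 min at 37 degrees C after an overnight attachment at 1500 cells/well. Luminescent read-out followed 30 - 60 minutes at room temperature with DiscoveRx detection reagent.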
# * = called active by the depositor; i = inactive; ? = inconclusive; · = not tested or not shown; [ ] = dose if it differs, or a comment.
SMILES,Akt phos inh,D3 antag,RGS4 inhibitor,PI4K2A block,LDHA inh,D3 ag
O=C(Cc1ccccc1)N1CCN(Cc2ccccc2Cl)CC1,i,-14,7%,0,-18,-1
Cc1ccc(CN2CCCN(Cc3ccc(Cl)cc3)S2(=O)=O)cc1,i,-18,17%,0,-9,77*
C[N+](C)(C)CC(F)([N+](=O)[O-])[N+](=O)[O-],·,·,·,·,-17,·
CCCn1cc(C(=O)NCC2CCCN2CC)c2ccccc21 (centres undefined),·,·,·,·,19,·
Fc1ccc2c(c1)nnn2C1CCN(Cc2ccccc2)CC1,i,-78*,-9%,-1,4,-9
COC(=O)C1=C(c2cccc(OCc3ccccc3)c2)C[C@@H]2CC[C@H]1N2C(=O)NCc1ccccc1OC,i,-52*,13%,-1,-1,-20
c1ccc(CN2CCN(Cc3ccc4ccccc4c3)CC2)cc1,i,-69*,-49%,5,-16,-15
Cc1cc(C)c2[nH]c(C)c(CCN)c2c1,·,·,·,·,1,·
CC(Oc1ccc(Cl)cc1)C(=O)O (centres undefined),·,·,·,·,0,·
Cc1ccc(N2C(=O)NC(=O)/C(=C\C=C\c3ccco3)C2=O)cc1,i,-16,?,-22,-7,-4
COc1ccccc1N1CCN(Cc2c(F)cccc2Cl)CC1,·,0,10%,1,0,-3
Cc1ccccc1CN1CCN(c2ccc(Cl)cc2)CC1,i,?,13%,10,-14,-19
Cc1cccc(C)c1-n1nnnc1C1(NC(C)C)CCCCC1,·,·,·,·,-3,·
CCn1c(O)c(C=NCc2cccs2)c(=O)[nH]c1=O,i,9,-73%[56.9 µM],-5,-9,2
CC1CCCN(CC(=O)N2CCCc3ccccc32)C1 (centres undefined),i,-57*,-5%,-5,-2,-35
CC(=O)OC1CCC2(/C=N/O)[C@H]3CCC4(C)C(C5=CC(=O)OC5)CCC4(O)[C@@H]3CCC2(O)C1 (some centres undefined),·,·,·,·,1,·
CC1=C(C(=O)c2ccccc2)C2(C(=O)Nc3ccc(Br)cc32)C(C(=O)OCc2ccccc2)=C(N)O1 (centres undefined),·,·,·,·,0,·
Cc1[nH]nc2c1C(c1ccccc1)SCC(=O)N2 (centres undefined),·,·,·,·,3,·
COc1ccccc1N1CCN(Cc2cc(C)c(C)cc2O)CC1,i,-84*,-15%,1,-1,-16
CNC(C)c1ccc2ccccc2c1 (centres undefined),·,·,·,·,-4,·
CC1CCN(C(CC(=O)c2ccccc2)C(=O)c2ccccc2)CC1 (centres undefined),i,-79*,-139%,6,2,-20
O=C(CN1C(=O)CN=C(c2ccccc2)c2ccccc21)NCc1ccco1,i,-61*,15%,7,-5,-7
CC12CC1(C)C(=O)N(c1cc(Cl)cc(Cl)c1)C2=O (centres undefined),i,-56*,17%,-2,-2,1
CC(=O)O[C@H]1C(=O)[C@@]2(C)C([C@H](OC(=O)c3ccccc3)[C@]3(O)C[C@H](OC(=O)[C@H](O)[C@@H](NC(=O)Cc4ccccc4)c4ccccc4)C(C)=C1C3(C)C)[C@]1(OC(C)=O)CO[C@@H]1C[C@@H]2O (some centres undefined),i,-50*,8%,7,-1,-9
CC(Nc1ccc([N+](=O)[O-])c2nonc12)c1ccc(Cl)cc1 (centres undefined),·,·,·,·,-2,·
SMILES,Akt phos inh,D3 antag,RGS4 inhibitor,PI4K2A block,LDHA inh,D3 ag
C[N+]1(C)[C@@H]2CC[C@H]1CC(OC(=O)[C@@H](CO)c1ccccc1)C2 (some centres undefined),i,-28,-33%,2,?,-3
Cc1ccc(N2C(=O)NC(=O)/C(=C\c3cc(C)n(-c4ccc(C(=O)O)cc4)c3C)C2=O)cc1,i,18,-22%[56.9 µM],-26,4,2
O=C(C1CCCO1)N1CCC2(CC1)OCCO2 (centres undefined),i,-60*,-26%,11,-3,14
NC(=O)C1(N2CCCCC2)CCN(Cc2ccccc2)CC1,i,-68*,-2%,-1,4,-29
COc1ccccc1N1CCN(Cc2ccccc2)CC1,i,-113*,3%,1,-9,-5
c1ccc(CCn2nnnc2CN2CCC(n3nnc4ccccc43)CC2)cc1,i,?,-36%,1,-2,-2
C=C1C(=O)O[C@@H]2C[C@@H](C)[C@@H]3C=CC(=O)[C@@]3(C)[C@@H](OC(=O)CC(=O)O[C@H]3[C@@H]4C(=C)C(=O)O[C@@H]4C[C@@H](C)[C@@H]4C=CC(=O)[C@]43C)[C@H]12,i,-110*,-103%,-70*,3,-32
C=C(Cl)CN1CCN(c2cccc(C(F)(F)F)c2)CC1,·,·,·,·,7,·
O=C(C1CCC(=O)N1C1CCCC1)N1CCC2(CC1)OCCO2 (centres undefined),i,-12,-19%,1,-2,3
COc1ccccc1CCNC1CCC(C(C)(C)C)CC1 (centres undefined),i,-74*,-10%,8,-9,-38
COc1ccc(CN2CCN(Cc3ccccc3F)CC2)cc1,i,-73*,-9%,7,-17,-38
OCCNc1c2c(nc3ccccc13)CCCC2,i,-26,-18%,-2,2,-1
CCC(c1nnnn1-c1ccc2c(c1)OCCO2)N1CCC2(CC1)C(=O)NCN2c1ccccc1 (centres undefined),i,-51*,·,1,-10,-7
CCN1/C(=C/C=C/C2=[N+](CC)c3ccccc3C2(C)C)C(C)(C)c2ccccc21,i,-72*,·,?,-13,-5
Cc1cccc(N2CCN(Cc3ccc4c(c3)OCO4)CC2)c1C,i,-105*,-7%,2,-7,-24
COc1ccc(OC)c(C2SCC(=O)Nc3c2c(C)nn3-c2ccccc2)c1 (centres undefined),·,·,·,·,2,·
CCOC(=O)C1(CCc2ccccc2)CCN(Cc2cccc3cnccc23)CC1,i,-2,-28%,-1,1,-13
COc1cccc(O)c1CN1CCCC(C(=O)c2sccc2C)C1 (centres undefined),i,?,1%,1,-5,-16
CCOc1ccccc1CN1CCCC(C(=O)c2cc(F)ccc2F)C1 (centres undefined),i,-72*,-34%,2,-2,-20
N#Cc1c(Br)n(C2OC(CO)C(O)C2O)c2ncnc(N)c12 (centres undefined),i,41,-31%,?,5,38*
CCCN1C(=O)NC(=O)C2(Cc3c(ccc4ccccc34)N(C)C2)C1=O (centres undefined),·,·,·,·,34,·
COc1ccc2c(C)c(CC(=O)N3CCN(CCc4ccccn4)CC3)c(=O)oc2c1,·,·,·,·,-4,·
CC(=O)N1CCC(N2CCCC(C(=O)c3cccc(Cl)c3)C2)CC1 (centres undefined),i,-12,6%,4,-10,129*
